Assay results from the supplement of paper PMC6555819.

Each sequence was assayed on VDR:RXRa (NR concentration 270 nM, RXRa partner concentration 90 nM) (assay: PBM binding z-score (relative to random genomic background probes); higher = stronger binding; sequences stand for … in GC…GCGATTGACAGCGTAGAATGAAGG).
Method: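 Protein-binding microarray (Agilent 4x180K custom design, double-stranded 60-nt probes: 5' GC cap, 34-nt variable region, 24-nt constant primer region; full probe sequence given). Purified or IVT nuclear receptor:RXRα heterodimers (3:1 NR:RXRα, mostly 270:90 nM) or homodimers were incubated for 1 h in PBS with 2% milk and no ligand, then detected with Alexa488 antibodies. Fluorescence from o1-orientation probes (~5 replicates averaged) was converted to z-scores against 500 random hg19 background probes. Variable regions are seed direct-repeat (DR0–DR5) sites, all their single-nucleotide variants and half-site ablations.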

| Sequence | PBM binding z-score |
| --- | --- |
| CCTACTGGGCGAAGGTCATTGATCAGTCAAAGCA | 2.18 |
| ATATGTAGGTTAGGGTCTTTCAGAAAGTAGGGAA | 0.666 |
| CAATCTAGGTCACGAAAGGTCAAAGTCGAATGAC | 6.99 |
| CGTCAAAGTTCAACTAAGGTAACTTAAAGCACGC | 4.76 |
| ACTAGGTGGTCAGCTGAGGTCACACACAATTCGG | 4.54 |
| AGTCAAAGGTCACTAGGTAACGTAAGATTCAGCT | 5.23 |
| TCGAGTAGGTTGCGGGGGCATTCAGGGATGAAGA | 3.33 |
| CGTCCAACGTCAAGGTCAGTGAAAGAGACTCGAA | 1.18 |
| CAAGCTAGGTCAAAGGTCAAAGTCGAGCCAACCA | 6.9 |
| CCGAGTAGGTTACGAGGGGGCGTTCAGTGCGAAT | 4.72 |
| CTATGTAGGTTAAGGGTGTCATTCAGTTTGAAAG | 3.24 |
| TCGAGTAGGTTACGGGGGCATTAAGGGATGAAGA | 3.4 |
| ATATGTAGGTTAGGGTCATTCATAAAGTAGGGAA | 4.67 |
| TCCAGTAGGTTACGGGGGCATTCAGGGATGAAGA | 4.04 |
| ATATGTAGGTTAGGGTCACTCAGAAAGTAGGGAA | 3.98 |
| CGAACTAGCTCAAAGGACAGTGAAAGGCGACGTA | -0.564 |
| CCGAGTAGGTTAGGAGGGGGCATTCAGTGCGAAT | 4.91 |
| CCTGCTAGTTCAATGGTCAGCTAAAGCAGCTCGC | 0.426 |
| ACTAGCAGGCCAAGAGTCACTCAAGATTAGTCCG | -0.367 |
| CTATGTAGTTTAAGGGGGTCATTCAGTTTGAAAG | 6.94 |

| Sequence | PBM binding z-score |
| --- | --- |
| TCGACTAGGTTACGGGGGCATTCAGGGATGAAGA | 4.04 |
| AAATGTAGGTTAAGGGTCATTCAGGTTGGTTCGC | 5.82 |
| GATACAGGGTCAGCTTGAGGCCAGAGTATGGAAA | 3.33 |
| CGAACTAGGTAAAGGACAGTGAATCTCCGCACGC | -0.323 |
| GATACAGGGTCAAGGCCAGAATACGCGTATTGAT | 4.05 |
| CTATGTAGGTTAAGGGGGACATTCAGTTTGAAAG | 4.95 |
| ACTAGCAGGCCAAGGGTGACTCAAGATTAGTCCG | -0.401 |
| GCTATTAGGTGAAAGGGCAACCGAATGATTCTCG | 0.806 |
| CGAACTAGGTCATCAGGACAGTGAAGAGGTTGGA | 1.89 |
| CGTCCAAGGTCATAGGAGGTCACTGAAGACAGAT | 7.05 |
| CTATGTAGGTTAAGGGGGTCACTCAGTTTGAAAG | 7.21 |
| CGAACTAGGTCACCAGGACAGTGACGAGGTTGGA | 2.13 |
| ATACCAAGGTGATCGTGAGTTCGTTGATACTAAC | 4.08 |
| CGAATTAGGTCAAAGGACAGTGAAAGGCGACGTA | 1.65 |
| CAAACCAGGTCACGAAAGGTCAAAGTCGAATGAC | 7.16 |
| CCGAGTAGGTTACGAGGGGGCACTCAGTGCGAAT | 4.68 |
| AACGAAAGGTCGACGAGGTGAGTATACACCGTTT | 5.12 |
| CGAACTAGGTCAAAGGAGAGTGAAAGGCGACGTA | 0.961 |
| ATATGTAGGTGAAGGGTCATTCAGGTTGGTTCGC | 5.46 |
| ATATGTAGGTTAGGGTCATTGAGAAAGTAGGGAA | 4.27 |
